Consider 11 compounds from ChEMBL document CHEMBL3988442, “University of Dundee, Small-Polar-MMV Screening Library” (2021).

What all share (parameters): scale not given: direction of the effect not stated beside the values
Test [1] has as its target Protein translocase subunit SecA (Escherichia coli (strain K12)) (UniProt P10408). As to the kind of experiment: Assay to Identify E. coli SecA ATPase Inhibitors. It counts as functional. The conditions noted are these: 30 µM.
For test [2], the target named is T1, Ubiquitin-activating enzyme e1, putative (Leishmania donovani (strain BPK282A1)) (UniProt E9BSI1).
T1 sequence (whole entry): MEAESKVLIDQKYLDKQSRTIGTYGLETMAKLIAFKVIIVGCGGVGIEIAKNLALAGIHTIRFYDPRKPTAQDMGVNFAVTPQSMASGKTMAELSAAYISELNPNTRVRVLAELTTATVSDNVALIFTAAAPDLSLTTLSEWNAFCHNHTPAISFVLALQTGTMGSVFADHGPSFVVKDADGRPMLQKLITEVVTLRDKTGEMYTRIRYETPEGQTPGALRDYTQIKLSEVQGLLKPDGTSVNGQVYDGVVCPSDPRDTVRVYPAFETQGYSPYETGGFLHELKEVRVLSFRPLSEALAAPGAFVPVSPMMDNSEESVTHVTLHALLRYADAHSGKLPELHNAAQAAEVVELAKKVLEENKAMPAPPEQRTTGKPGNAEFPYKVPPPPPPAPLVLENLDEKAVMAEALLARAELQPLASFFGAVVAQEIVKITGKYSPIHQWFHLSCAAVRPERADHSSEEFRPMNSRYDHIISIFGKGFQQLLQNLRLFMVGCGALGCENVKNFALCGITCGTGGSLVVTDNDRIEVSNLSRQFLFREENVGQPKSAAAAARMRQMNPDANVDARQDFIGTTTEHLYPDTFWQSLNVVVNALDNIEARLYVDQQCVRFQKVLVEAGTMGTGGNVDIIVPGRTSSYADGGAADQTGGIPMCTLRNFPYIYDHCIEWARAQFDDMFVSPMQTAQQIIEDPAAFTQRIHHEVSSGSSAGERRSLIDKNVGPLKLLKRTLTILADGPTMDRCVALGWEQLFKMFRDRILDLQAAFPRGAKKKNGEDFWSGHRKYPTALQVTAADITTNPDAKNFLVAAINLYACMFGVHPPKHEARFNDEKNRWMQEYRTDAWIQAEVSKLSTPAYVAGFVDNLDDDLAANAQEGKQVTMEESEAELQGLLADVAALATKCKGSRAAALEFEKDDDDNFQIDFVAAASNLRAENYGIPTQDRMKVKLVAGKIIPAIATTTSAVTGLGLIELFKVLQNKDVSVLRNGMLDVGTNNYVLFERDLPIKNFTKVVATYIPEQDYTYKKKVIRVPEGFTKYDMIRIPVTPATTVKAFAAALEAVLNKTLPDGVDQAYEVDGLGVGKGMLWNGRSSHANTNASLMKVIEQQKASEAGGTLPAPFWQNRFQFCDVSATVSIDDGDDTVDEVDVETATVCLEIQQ
The test is described as follows: Leishmania donovani Ubiquitin Activating Enzyme (LdE1). It counts as functional. The conditions noted are these: 30 µM.

In test [3] the target is AMP-activated protein kinase, AMPK (Homo sapiens) (UniProt P54646+O43741+P54619+Q9UGJ0+Q9Y478+Q13131+Q9UGI9). The test is described as follows: AMP-dependent Kinase enzyme assay. An in vitro enzyme assay that detects ADP turnover that is directly proportional to AMPK activity. This uses naive AMPK that is activated during the assay with MK-8722. In kind it is functional. The settings on record: 30 µM.

The target of test [4] is Sialic acid-binding Ig-like lectin 9 (Homo sapiens) (UniProt Q9Y336). As to the kind of experiment: Hs-Siglec9 ALPHAscreen SOP 20170721. The conditions noted are these: 10 µM.
A further test deals with Trypanosoma cruzi. As to the kind of experiment: Trypanosoma cruzi phosphomannomutase and mannose-1-phosphate guanylyltransferase assay. In kind it is functional. The settings on record: 10 µM.
Test [5] deals with T2, Arginase-2, mitochondrial (Homo sapiens) (UniProt P78540).
T2 sequence (whole entry): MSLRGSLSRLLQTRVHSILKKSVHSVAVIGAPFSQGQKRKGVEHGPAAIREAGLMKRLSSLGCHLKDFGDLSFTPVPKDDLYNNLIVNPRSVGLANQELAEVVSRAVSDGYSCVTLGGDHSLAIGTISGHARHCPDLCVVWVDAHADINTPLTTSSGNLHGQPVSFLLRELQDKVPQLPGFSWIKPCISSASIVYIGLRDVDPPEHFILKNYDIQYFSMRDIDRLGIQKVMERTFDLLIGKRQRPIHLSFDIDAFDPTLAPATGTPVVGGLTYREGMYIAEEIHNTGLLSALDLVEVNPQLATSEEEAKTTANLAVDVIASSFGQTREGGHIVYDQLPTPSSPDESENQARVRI
The test is described as follows: in vitro enzyme assay to detect the production of urea directly proportional to the activity of Arginase II. Further: in the data most compounds retested in dose-response had high values. In kind it is functional. The settings on record: 33.3 µM.

For test [6], the target named is T3, Proteasome subunit beta (Trypanosoma cruzi) (UniProt O96673).
T3 sequence (whole entry): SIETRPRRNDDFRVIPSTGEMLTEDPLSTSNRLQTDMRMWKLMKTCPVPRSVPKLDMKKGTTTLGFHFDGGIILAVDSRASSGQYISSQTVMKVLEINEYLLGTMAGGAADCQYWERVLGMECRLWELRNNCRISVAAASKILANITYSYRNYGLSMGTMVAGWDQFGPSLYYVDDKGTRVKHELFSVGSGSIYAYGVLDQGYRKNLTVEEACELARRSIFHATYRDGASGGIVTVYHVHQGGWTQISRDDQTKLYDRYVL
The test is described as follows: Trypanosoma cruzi proteasome chymotrypsin-like activity (TcProtChymo) assay. Further: in the data most compounds retested in dose-response had high values. It counts as functional. The conditions noted are these: 9.37 µM.

For another test, the species on record is Homo sapiens. As to the kind of experiment: To identify inhibition of the IFN signalling (Jak-Stat) pathway via expression of an eGFP reporter gene under the control of an IFN-stimulated response element (ISRE) containing MxA promoter. It counts as functional. The conditions noted are these: 30 µM.
Test [7] addresses T4, Tyrosyl-tRNA synthetase, putative (Trypanosoma cruzi (strain CL Brener)) (UniProt Q4DSP6).
T4 sequence (whole entry): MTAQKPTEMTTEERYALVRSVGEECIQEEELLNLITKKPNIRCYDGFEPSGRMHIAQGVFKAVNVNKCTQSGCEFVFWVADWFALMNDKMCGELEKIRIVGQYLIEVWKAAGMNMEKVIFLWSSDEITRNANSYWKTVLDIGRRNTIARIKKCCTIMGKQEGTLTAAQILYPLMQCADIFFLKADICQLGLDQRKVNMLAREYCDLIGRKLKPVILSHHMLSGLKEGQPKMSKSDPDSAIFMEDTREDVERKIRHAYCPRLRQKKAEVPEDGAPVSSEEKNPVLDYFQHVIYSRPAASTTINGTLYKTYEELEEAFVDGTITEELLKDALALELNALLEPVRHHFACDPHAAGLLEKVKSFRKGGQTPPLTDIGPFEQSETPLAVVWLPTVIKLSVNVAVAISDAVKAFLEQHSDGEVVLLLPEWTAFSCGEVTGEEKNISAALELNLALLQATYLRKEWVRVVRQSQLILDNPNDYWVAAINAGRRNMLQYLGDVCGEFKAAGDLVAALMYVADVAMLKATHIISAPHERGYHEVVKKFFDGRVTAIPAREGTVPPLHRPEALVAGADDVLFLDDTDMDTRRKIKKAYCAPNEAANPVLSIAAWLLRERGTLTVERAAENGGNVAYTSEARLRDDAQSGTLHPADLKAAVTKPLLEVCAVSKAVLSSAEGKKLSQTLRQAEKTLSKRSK
As to the kind of experiment: Trypanosoma cruzi tyrosyl tRNA synthetase (TcYRS) _High Tyrosine SOP. Further: in the data most compounds retested in dose-response had high values. In kind it is functional. The conditions noted are these: 30 µM.

Test [8] has as its target T4, Tyrosyl-tRNA synthetase, putative (Trypanosoma cruzi (strain CL Brener)). As to the kind of experiment: Trypanosoma cruzi tyrosyl tRNA synthetase (TcYRS) SOP. The conditions noted are these: 30 µM. It counts as functional.
Test [9] addresses Chromo domain-containing protein 1 (Saccharomyces cerevisiae (strain ATCC 204508 / S288c) (Baker's yeast)) (UniProt P32657). The test is described as follows: ScCHD-1 Enzyme Inhibition Assay. Further: in the data most compounds retested in dose-response had high values. In kind it is functional. The settings on record: 30 µM.

For some of these results: Entries with a potency or affinity are not part of this list.

Sequence of Protein translocase subunit SecA (Escherichia coli (strain K12)) (P10408 whole entry): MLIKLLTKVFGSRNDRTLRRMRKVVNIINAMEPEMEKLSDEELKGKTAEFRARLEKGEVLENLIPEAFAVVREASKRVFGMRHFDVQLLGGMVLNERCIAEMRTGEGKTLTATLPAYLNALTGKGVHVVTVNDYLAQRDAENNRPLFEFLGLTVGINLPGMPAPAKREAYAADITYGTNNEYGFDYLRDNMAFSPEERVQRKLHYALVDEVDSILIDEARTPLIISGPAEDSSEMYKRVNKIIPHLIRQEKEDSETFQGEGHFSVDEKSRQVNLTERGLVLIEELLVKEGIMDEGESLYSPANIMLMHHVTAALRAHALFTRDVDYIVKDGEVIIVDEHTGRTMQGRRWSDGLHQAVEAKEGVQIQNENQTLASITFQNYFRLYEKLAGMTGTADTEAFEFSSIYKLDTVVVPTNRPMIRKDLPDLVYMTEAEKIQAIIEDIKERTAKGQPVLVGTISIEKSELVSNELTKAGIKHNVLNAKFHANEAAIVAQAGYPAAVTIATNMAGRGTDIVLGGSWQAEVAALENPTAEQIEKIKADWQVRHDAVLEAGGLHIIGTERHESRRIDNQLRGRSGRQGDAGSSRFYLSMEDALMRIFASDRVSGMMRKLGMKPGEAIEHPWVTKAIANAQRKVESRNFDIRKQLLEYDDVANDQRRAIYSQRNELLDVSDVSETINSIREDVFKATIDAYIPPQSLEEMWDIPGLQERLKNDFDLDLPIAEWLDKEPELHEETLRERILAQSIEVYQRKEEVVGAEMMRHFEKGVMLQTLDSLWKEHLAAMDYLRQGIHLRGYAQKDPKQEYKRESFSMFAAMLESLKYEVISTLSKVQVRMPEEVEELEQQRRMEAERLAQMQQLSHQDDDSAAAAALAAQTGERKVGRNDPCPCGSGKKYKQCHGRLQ
Sequence of Chromo domain-containing protein 1 (Saccharomyces cerevisiae (strain ATCC 204508 / S288c) (Baker's yeast)) (P32657 whole entry, the tested form may be a part): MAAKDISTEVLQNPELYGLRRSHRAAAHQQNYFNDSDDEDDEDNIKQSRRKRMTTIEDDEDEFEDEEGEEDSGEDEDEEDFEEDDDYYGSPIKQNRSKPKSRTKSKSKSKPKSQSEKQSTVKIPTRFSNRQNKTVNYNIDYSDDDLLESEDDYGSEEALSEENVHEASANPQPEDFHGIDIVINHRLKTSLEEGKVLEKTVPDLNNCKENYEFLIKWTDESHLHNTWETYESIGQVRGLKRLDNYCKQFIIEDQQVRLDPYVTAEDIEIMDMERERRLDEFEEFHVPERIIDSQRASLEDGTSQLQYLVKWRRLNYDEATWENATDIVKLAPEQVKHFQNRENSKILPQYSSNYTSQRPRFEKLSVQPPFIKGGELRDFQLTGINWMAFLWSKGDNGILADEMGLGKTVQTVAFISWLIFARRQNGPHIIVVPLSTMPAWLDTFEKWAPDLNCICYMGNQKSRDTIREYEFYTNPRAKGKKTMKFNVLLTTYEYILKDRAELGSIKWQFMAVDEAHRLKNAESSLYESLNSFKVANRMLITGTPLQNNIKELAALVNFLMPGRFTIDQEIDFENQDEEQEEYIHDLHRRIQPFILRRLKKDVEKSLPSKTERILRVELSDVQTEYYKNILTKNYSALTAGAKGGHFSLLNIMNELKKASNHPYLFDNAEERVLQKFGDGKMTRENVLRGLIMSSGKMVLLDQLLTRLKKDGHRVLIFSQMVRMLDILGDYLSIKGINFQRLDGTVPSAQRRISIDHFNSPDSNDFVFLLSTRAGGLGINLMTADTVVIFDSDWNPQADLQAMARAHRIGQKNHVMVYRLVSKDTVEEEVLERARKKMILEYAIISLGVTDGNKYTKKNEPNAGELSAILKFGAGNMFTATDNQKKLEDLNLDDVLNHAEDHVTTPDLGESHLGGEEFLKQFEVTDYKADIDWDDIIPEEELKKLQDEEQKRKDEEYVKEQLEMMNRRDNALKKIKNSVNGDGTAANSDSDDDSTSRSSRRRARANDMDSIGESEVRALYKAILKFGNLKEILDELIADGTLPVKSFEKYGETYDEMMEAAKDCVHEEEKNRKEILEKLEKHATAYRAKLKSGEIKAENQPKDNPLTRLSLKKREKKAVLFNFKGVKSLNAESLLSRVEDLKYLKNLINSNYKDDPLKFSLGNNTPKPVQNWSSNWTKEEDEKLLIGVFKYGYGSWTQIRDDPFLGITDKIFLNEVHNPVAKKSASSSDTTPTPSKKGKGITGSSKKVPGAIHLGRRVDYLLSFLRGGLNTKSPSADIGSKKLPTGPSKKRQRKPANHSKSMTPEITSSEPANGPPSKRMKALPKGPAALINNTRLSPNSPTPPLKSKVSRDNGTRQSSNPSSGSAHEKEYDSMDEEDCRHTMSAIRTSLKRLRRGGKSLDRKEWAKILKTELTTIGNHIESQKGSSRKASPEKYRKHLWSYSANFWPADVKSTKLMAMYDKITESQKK
Sequence of Sialic acid-binding Ig-like lectin 9 (Homo sapiens) (Q9Y336 whole entry): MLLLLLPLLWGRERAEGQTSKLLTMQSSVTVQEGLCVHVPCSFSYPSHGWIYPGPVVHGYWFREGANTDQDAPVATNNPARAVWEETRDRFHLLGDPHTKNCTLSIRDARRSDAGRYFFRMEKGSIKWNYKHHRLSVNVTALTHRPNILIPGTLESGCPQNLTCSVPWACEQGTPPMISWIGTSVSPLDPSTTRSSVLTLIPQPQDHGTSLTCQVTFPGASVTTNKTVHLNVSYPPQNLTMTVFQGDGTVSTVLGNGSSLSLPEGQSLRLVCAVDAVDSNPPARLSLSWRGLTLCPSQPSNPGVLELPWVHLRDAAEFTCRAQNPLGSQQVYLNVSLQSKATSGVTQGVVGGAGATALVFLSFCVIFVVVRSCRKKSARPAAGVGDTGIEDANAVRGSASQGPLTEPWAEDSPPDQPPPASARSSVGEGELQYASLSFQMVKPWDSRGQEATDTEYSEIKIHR

Consider `COc1ccc(CCN2CCN(C(=O)c3scnc3C)CC2)cc1`, for which the Percent Effect was -2.7% in [1]; 10.5% in test [2]; 2.58% in [3]; 0.569% in [4]; 3.8% in the test on Trypanosoma cruzi; -3.55% in test [5]. Also, the Percent Effect is 16% in [6]; -22.1% in the test filed under Homo sapiens; 6.38% in test [7]; 10.4% in test [8]; -3.62% in test [9].

For the compound `CCC(C(=O)NC)N(c1cccc(C)c1)S(C)(=O)=O` (stereo unspecified), the Percent Effect in [1] was -4.2%; in test [2] it was 16%; in test [3] it was -4.91%; in test [4], 18.5%; in the test on Trypanosoma cruzi, 6.72%; in [5] it was 41.7%. The Percent Effect in test [6] is 4.71%; in the test filed under Homo sapiens it was 9.46%; in [7] it was 4.92%; in test [8], 13.6%; in [9], -3.23%.

Turning to `CC(C)(C)NC(=O)C1CSCN1S(=O)(=O)c1cccc(F)c1` (stereo unspecified), the Percent Effect was 1.74% in [1]; 8.22% in test [2]; -2.49% in [3]; -2.56% in [4]; -8.81% with Trypanosoma cruzi; 0.909% in test [5]. Besides, the Percent Effect in test [6] was 20.2%; in the test listed under Homo sapiens, 12.2%; in test [7], 3.23%; in test [8], 10%; in [9] it was -1.73%.

As for `CCS(=O)(=O)N1CCC2(CCCN(Cc3cc(OC)ccc3F)C2)C1` (stereo unspecified), the Percent Effect in test [1] is -4.17%; in test [2] it was 6.94%; in [3], -5.98%; in test [4] it was -4.29%; in the test on Trypanosoma cruzi, -2.23%; in test [5], 0.883%. For the same compound, the Percent Effect in test [6] is 14.6%; in the test listed under Homo sapiens it was 16.9%; in test [7], 6.32%; in [8], 7.69%; in [9] it was -4.39%.

Turning to `CC(C#N)CSc1ccccc1NCC(=O)Nc1ccc(F)cc1` (stereo unspecified), the Percent Effect in [1] is -7.84%; in test [2], -5.48%; in test [3] it was 17.1%; in test [4] it was -9.84%; in the test on Trypanosoma cruzi, -3.33%; in test [5], 1.82%. Further, the Percent Effect in test [6] was 6.39%; in the test filed under Homo sapiens it was 3.15%; in test [7], -8.6%; in test [8], -10%; in [9], -0.597%.

With `CC(Cc1ccco1)NC(=O)Nc1cnn(CC(N)=O)c1` (stereo unspecified), the Percent Effect in test [1] is 1.02%; in test [2], 6.33%; in test [3], 5.31%; in test [4], 0.769%; in the test on Trypanosoma cruzi it was -6.67%; in test [5], 2.8%. In addition, the Percent Effect in test [6] was 11%; in the test listed under Homo sapiens it was 9.49%; in test [7], 4.17%; in [8], 7.59%; in test [9], -2.83%.

In the case of `Cc1cnc(CNC(=O)NCc2cccnc2N(C)C)s1`, the Percent Effect is -3.06% in [1]; -2.6% in test [2]; 1.02% in test [3]; 13.8% in test [4]; -2.43% in the test on Trypanosoma cruzi; 2.85% in [5]. Moreover, the Percent Effect was -5.07% in test [6]; 5.66% in the test listed under Homo sapiens; 0% in test [7]; 7.32% in test [8]; 2.89% in [9].

`CN(Cc1nnc2n1CCC2)C(=O)Cc1ccc2c(c1)OCCO2`: the Percent Effect in test [1] is -1.44%; in [2], 13.5%; in [3], -8.06%; in [4] it was -5.38%; with Trypanosoma cruzi it was 4.25%; in [5] it was -5.21%. The Percent Effect was 13.7% in [6]; 10.6% in the test filed under Homo sapiens; 4.43% in test [7]; 18.5% in test [8]; -8.36% in [9].

Consider `O=C(Nc1cnn(CCN2CCOCC2)c1)c1ccccn1`, for which the Percent Effect was -3.13% in test [1]; 10.5% in test [2]; 3.43% in test [3]; 9.01% in [4]; 3.38% with Trypanosoma cruzi; 0% in test [5]. For the same compound, the Percent Effect in test [6] was 5.85%; in the test filed under Homo sapiens, -7.34%; in test [7], 5.39%; in test [8] it was 12.2%; in test [9] it was 0.887%.

In the case of `Cc1nc(C2CCCN(C(=O)Cn3ccccc3=O)C2)no1` (stereo unspecified), the Percent Effect in test [1] was -0.276%; in test [2], 0%; in test [3], 3.05%; in test [4], 1.79%; with Trypanosoma cruzi, -0.564%; in test [5] it was 4.6%. Further, the Percent Effect in [6] was -4.84%; in the test listed under Homo sapiens it was 8.71%; in [7] it was 2.45%; in test [8], 4.88%; in [9], 3.7%.

For the compound `O=S1(=O)CCN(Cc2cccnc2)[C@H]2CCN(c3ncccn3)CC[C@H]21`, the Percent Effect is -8.77% in test [1]; -2.7% in test [2]; -0.0275% in [3]; 20.3% in [4]; -3.91% with Trypanosoma cruzi; -0.417% in [5]. Besides, the Percent Effect is -2.62% in test [6]; 16.4% in the test listed under Homo sapiens; 3.96% in test [7]; -1.22% in test [8]; 0.188% in [9].
